Test [1] concerns Tyrosine-protein kinase ABL1 (Homo sapiens), P00519 [T315I]. The following applies: at 1 µM.
Test [2] relates to Tyrosine-protein kinase ABL1 (Homo sapiens), P00519 [Y253F]. The following applies: at 0.1 µM.
Test [3] shares this test system. To be noted: at 1 µM.
For test [4], the target named is Tyrosine-protein kinase ABL1 (Homo sapiens) (UniProt P00519). To be noted: at 0.1 µM.
Test [5] has the same target. The following applies: at 1 µM.
The target of test [6] is ALK tyrosine kinase receptor (Homo sapiens) (UniProt Q9UM73). To be noted: at 0.1 µM.
Sequence of ALK tyrosine kinase receptor (Homo sapiens) (Q9UM73 19-1620 limits assumed): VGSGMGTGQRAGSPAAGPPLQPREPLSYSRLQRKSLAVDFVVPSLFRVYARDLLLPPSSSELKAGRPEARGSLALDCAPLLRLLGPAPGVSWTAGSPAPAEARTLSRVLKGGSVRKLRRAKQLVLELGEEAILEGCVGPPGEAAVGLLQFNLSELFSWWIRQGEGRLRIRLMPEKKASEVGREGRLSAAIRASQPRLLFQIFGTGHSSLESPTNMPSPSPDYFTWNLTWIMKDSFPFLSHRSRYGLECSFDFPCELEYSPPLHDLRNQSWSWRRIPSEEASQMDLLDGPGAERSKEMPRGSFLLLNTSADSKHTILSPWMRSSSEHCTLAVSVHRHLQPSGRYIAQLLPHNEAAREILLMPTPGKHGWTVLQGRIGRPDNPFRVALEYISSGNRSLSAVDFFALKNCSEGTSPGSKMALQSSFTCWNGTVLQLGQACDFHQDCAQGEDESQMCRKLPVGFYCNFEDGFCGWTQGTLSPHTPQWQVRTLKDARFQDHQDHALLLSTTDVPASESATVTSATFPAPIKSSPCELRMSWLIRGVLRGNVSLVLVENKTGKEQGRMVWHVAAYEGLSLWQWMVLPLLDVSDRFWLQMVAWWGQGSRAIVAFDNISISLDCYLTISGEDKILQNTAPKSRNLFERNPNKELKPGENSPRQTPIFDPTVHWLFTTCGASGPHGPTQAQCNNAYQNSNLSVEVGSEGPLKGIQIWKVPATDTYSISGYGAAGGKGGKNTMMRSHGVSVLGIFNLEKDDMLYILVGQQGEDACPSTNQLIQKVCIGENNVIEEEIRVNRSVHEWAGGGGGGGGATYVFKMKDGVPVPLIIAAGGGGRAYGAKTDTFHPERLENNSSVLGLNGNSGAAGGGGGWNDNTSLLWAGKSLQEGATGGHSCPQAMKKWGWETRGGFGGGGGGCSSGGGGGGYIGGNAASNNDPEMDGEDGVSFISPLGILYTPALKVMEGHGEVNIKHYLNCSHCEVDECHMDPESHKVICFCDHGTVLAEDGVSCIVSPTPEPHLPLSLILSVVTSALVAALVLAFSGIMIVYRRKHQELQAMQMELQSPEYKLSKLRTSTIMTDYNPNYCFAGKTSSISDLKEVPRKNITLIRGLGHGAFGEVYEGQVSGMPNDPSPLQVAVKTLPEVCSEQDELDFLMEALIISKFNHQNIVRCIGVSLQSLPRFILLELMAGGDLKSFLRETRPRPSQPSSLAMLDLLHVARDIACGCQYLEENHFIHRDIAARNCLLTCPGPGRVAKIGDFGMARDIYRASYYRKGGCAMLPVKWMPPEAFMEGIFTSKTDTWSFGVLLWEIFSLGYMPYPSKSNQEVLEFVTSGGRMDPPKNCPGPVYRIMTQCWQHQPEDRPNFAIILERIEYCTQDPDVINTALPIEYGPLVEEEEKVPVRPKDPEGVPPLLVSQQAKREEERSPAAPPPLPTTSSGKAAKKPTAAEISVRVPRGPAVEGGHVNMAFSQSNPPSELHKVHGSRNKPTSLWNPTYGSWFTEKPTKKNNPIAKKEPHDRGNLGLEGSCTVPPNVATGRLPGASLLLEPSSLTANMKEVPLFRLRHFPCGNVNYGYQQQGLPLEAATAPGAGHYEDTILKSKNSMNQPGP
Test [7] shares this target. To be noted: at 1 µM.
The target of test [8] is Tyrosine-protein kinase ABL2 (Homo sapiens) (UniProt P42684). The following applies: at 0.1 µM.
Sequence of Tyrosine-protein kinase ABL2 (Homo sapiens) (P42684 whole entry): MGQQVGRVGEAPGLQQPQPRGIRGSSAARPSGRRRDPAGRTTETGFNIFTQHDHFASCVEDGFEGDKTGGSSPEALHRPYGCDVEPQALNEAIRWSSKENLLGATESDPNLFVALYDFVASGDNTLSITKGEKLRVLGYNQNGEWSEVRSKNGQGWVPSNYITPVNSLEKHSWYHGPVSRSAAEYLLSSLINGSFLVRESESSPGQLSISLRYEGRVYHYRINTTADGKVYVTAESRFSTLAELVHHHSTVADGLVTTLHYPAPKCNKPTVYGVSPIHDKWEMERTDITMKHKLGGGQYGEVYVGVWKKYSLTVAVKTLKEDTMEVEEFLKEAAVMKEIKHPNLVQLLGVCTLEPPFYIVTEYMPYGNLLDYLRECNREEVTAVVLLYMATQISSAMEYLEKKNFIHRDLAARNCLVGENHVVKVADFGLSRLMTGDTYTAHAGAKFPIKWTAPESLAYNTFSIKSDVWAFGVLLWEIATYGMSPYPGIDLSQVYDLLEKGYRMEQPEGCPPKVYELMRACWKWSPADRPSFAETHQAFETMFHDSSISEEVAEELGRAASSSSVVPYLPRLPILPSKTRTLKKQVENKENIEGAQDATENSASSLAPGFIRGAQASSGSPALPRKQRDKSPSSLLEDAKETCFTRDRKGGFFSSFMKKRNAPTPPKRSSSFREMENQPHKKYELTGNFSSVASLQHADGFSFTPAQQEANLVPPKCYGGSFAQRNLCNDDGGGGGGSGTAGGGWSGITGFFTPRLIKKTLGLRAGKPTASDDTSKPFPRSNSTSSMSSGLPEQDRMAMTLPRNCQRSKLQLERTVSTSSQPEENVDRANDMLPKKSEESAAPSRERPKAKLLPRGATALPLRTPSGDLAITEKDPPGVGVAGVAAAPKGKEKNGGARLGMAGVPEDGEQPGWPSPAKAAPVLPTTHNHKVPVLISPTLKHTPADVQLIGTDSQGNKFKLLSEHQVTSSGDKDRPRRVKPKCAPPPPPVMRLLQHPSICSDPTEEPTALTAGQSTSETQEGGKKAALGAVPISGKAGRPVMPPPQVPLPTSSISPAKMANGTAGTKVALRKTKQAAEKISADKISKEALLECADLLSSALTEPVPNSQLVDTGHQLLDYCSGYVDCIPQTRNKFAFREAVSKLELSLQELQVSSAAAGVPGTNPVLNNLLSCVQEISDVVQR
The target is the same in test [9]. To be noted: at 1 µM.
The target in test [10] is Tyrosine-protein kinase receptor UFO (Homo sapiens) (UniProt P30530). To be noted: at 0.1 µM.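 Also: values are mean percent inhibition of AXL from the GSK PKIS screen.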
Sequence of Tyrosine-protein kinase receptor UFO (Homo sapiens) (P30530 whole entry): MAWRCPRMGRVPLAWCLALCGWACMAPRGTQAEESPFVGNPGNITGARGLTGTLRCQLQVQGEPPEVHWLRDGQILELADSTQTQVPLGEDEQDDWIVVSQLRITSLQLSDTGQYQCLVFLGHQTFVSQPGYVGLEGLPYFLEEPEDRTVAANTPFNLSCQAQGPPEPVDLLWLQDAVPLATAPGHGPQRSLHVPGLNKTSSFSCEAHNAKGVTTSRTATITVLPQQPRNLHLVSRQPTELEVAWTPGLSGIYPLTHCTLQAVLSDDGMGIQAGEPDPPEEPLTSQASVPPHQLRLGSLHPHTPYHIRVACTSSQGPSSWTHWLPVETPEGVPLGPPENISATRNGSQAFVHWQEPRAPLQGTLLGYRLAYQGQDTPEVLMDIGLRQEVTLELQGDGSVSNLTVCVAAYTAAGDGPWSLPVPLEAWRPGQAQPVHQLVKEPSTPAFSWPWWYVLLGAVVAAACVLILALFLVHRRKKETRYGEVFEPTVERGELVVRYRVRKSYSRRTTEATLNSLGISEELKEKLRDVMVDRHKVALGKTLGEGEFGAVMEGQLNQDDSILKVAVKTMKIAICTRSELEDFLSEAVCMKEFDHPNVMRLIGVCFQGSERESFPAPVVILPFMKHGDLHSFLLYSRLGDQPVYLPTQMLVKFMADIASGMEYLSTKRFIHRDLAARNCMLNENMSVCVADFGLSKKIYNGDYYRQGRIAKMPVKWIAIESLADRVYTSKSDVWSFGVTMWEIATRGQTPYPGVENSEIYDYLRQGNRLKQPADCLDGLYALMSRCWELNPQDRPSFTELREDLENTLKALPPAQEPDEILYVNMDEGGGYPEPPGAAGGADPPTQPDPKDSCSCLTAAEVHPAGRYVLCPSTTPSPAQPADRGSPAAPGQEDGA

Structures are written as SMILES.

Inhibition data for 16 molecules are collected here from ChEMBL document CHEMBL1961873, “Compounds: GSK PKIS; Assays: Nanosyn kinase panel” (2012).

As for `COc1ccccc1-c1cc(/C=C2\C(=O)Nc3ncc(Br)cc32)cc(Br)c1O`, the inhibition in test [1] is 5.39%; in [2] it was 5.65%; in [3], 20%; in test [4] it was 4.63%; in [5] it was 27.9%; in test [6] it was 2.62%. Besides, the inhibition is 6.47% in test [7], 3.44% in [8], 15.1% in test [9] and -9.46% in test [10].

On to `CCS(=O)(=O)c1ccc(OC)c(Nc2ncc(-c3cccc(F)c3)o2)c1`, for which the inhibition came out at 25.1% in test [1]; 52.5% in test [2]; 90.2% in [3]; 39.8% in test [4]; 77.5% in test [5]; 4.12% in [6]. For the same molecule, the inhibition was 7.35% in test [7], 32.8% in [8], 74.6% in test [9] and -6.71% in test [10].

In the case of `Cc1cc(O)cc(C)c1/C=C/c1cncc(C(N)=O)c1`, the inhibition in test [1] was 7.26%; in [2] it was 27.8%; in [3], 73.6%; in [4], 15.1%; in test [5], 66%; in test [6], 3.62%. Also, the inhibition was 4.41% in test [7], 12.2% in [8], 59.3% in test [9] and -2.07% in test [10].

For the molecule `CCCNc1cccc(-n2ncc3c(N/N=C/c4ccncc4)ncnc32)c1`, the inhibition is 85.8% in [1]; 42.4% in test [2]; 86.2% in test [3]; 24.3% in test [4]; 75.3% in [5]; 0.42% in test [6]. Moreover, the inhibition came out at 3.35% in test [7], 11.6% in test [8], 61.9% in [9] and 2.01% in test [10].

For `O=C(O[C@H]1CN[C@H](C#Cc2cc3ncnc(Nc4ccc(OCc5cccc(F)c5)c(Cl)c4)c3s2)C1)N1CCOCC1`, the inhibition was determined as 6.54% in test [1]; 2.93% in test [2]; 5.78% in test [3]; 1.93% in [4]; 3.32% in test [5]; 7.04% in test [6]. The inhibition is 6.43% in test [7], 0.82% in test [8], 0.68% in [9] and -7.05% in [10].

Take `CN(C)CCNC(=O)Nc1ccc(N(C)c2ccnc(Nc3ccc(CS(C)(=O)=O)cc3)n2)cc1`: the inhibition in [1] was determined as 14.5%; in test [2], 7.05%; in test [3], 14.7%; in test [4] it was 5.68%; in test [5], 19.6%; in test [6] it was 3.32%. The inhibition in test [7] is 11.7%; in [8] it was 5.95%; in test [9] it was 16.8%; in test [10], -5.4%.

Take `CCn1c(-c2nonc2N)nc2cncc(C(=O)NCCNC)c21`: the inhibition in [1] came to 5.14%; in test [2], 8.7%; in test [3], 7.62%; in test [4], 3.3%; in test [5], 5.3%; in test [6], 1.99%. In addition, the inhibition in test [7] is 4.23%; in [8], 2.36%; in [9], 4.11%; in test [10], -8.56%.

With `NS(=O)(=O)c1ccc(N/N=C2\C(=O)Nc3cccc(CCc4ccncc4)c32)cc1`, the inhibition was found to be 6.34% in [1]; 3.29% in test [2]; 8.15% in test [3]; 3.11% in [4]; 4.4% in test [5]; 1.31% in [6]. Moreover, the inhibition in test [7] was 4.47%; in test [8] it was 2.11%; in test [9], 3.55%; in test [10] it was -0.12%.

With `COc1c(C(N)=O)cc(-c2ccc(Cl)cc2)cc1-c1ccc(S(N)(=O)=O)cc1`, the inhibition in test [1] stood at 2.49%; in test [2], 2.41%; in test [3], 4.61%; in [4], 3.19%; in [5], 3.54%; in [6], 5.82%. Further, the inhibition was 7.26% in test [7], 2.13% in [8], 3.9% in test [9] and -6.59% in [10].

Turning to `CN(c1ccc(NC(=O)NCCN2CCOCC2)cc1)c1ccnc(Nc2ccc(CS(C)(=O)=O)cc2)n1`, the inhibition in test [1] was 30.3%; in test [2], 6.51%; in [3] it was 22.1%; in [4], 4.29%; in [5], 21.8%; in test [6], 2.33%. The inhibition in test [7] is 5.11%; in [8], 6.09%; in test [9], 36%; in test [10], -1.83%.

With `Cc1ccc(-c2cc3c(NC(=O)C4CC4)ncnc3o2)cc1`, the inhibition in test [1] came to 14%; in [2], 7.48%; in [3], 29.1%; in [4] it was 5.87%; in test [5], 30.4%; in [6], 4.09%. For the same molecule, the inhibition in [7] is 10.7%; in test [8], 3.64%; in test [9], 2.5%; in [10], -6.86%.

As to `COc1cc(N2CCN(C(C)C)CC2)ccc1Nc1nc(Nc2cccc(F)c2C(=O)O)c2cc[nH]c2n1`, the inhibition in test [1] was determined as 7.98%; in [2], 4.3%; in [3] it was 5.73%; in test [4], 5.38%; in [5], 5.63%; in [6], 68.1%. The inhibition in test [7] came out at 80.7%; in [8] it was 4.02%; in [9], 5.35%; in test [10], 2.71%.

As to `CNC(=O)c1cncc(/C=C/c2ccccc2C)c1`, the inhibition in test [1] was 4.28%; in [2], 6.17%; in test [3] it was 31.7%; in test [4], 5.99%; in [5], 25.9%; in test [6], 4.09%. In addition, the inhibition in [7] is 4.22%; in [8], 6.78%; in test [9], 16.1%; in test [10] it was -3.18%.

In the case of `COc1cc2c(cc1Nc1nc(Nc3cccc(F)c3C(N)=O)c3cc[nH]c3n1)N(C(=O)CN1CCN(C(C)C)CC1)CC2`, the inhibition was 2.05% in test [1]; -2.26% in test [2]; 1.07% in test [3]; -1.27% in test [4]; -0.09% in [5]; 62.8% in test [6]. The inhibition in [7] is 82.3%; in [8], -1.03%; in test [9], -1.11%; in test [10], -1.56%.

Consider `CS(=O)(=O)Nc1ccc(-c2ccc3c(NC(=O)C4CC4)n[nH]c3c2)cc1`, for which the inhibition in [1] stood at 16.9%; in test [2], 5.2%; in test [3], 9.04%; in test [4], 3.79%; in [5], 9.67%; in test [6], 3.16%. Besides, the inhibition was 11% in [7], 2.46% in test [8], 4.71% in test [9] and -3.54% in [10].

On to `COc1ccc2ncn(-c3cc(O[C@H](C)c4ccccc4C(F)(F)F)c(C(N)=O)s3)c2c1`, for which the inhibition was 0.84% in test [1]; -1.93% in test [2]; -0.53% in [3]; 0.27% in test [4]; 9.42% in test [5]; -0.81% in test [6]. Also, the inhibition stood at 2.16% in [7], 4.37% in test [8], 2.94% in test [9] and 0.07% in test [10].

The inhibition is the change of the read-out against control, counted positive when it falls.
